The source of these data is PubChem BioAssay AID1768 (National Center for Advancing Translational Sciences (NCATS), 2009).

Each structure is given as a SMILES string. Out of some 270,000 compounds screened, about 620 (0.23%) were called active. Not shown: some 12% with an inconclusive outcome. Calls come from the whole dose curve; as a rule, active = well fitted inhibition curve with a large enough effect in the polarisation, with a control signal flat (not every such curve was filed as active); inconclusive = small, poorly fitted or top-dose-only effect, or effect the other way, or a change in a side signal; inactive = no such curve, though single readings can be large or run the other way; the % refers to the polarisation. The full list was thinned out, with actives kept by preference.
Potency is the fitted concentration of half-maximal effect.

Chain of Menin (Homo sapiens) (O00255 whole entry, looked up, the tested form may be a part): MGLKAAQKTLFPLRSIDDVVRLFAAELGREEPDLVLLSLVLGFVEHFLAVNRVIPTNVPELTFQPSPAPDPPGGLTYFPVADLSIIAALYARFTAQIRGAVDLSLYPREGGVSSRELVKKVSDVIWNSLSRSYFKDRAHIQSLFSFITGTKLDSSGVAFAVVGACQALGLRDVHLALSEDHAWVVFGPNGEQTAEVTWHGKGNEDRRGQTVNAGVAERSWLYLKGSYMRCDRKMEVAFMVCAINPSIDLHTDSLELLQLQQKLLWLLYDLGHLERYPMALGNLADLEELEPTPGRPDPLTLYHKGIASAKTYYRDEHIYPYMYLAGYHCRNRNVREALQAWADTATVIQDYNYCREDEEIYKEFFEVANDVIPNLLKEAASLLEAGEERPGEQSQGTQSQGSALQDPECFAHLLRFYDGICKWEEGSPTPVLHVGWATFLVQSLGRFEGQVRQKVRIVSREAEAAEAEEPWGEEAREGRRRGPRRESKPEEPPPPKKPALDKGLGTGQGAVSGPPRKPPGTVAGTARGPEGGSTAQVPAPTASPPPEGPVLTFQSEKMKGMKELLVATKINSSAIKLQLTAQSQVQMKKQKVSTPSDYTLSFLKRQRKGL

The assay has as its target Menin (Homo sapiens) (UniProt O00255). Put plainly: qHTS Assay for Inhibitors Targeting the Menin-MLL Interaction in MLL Related Leukemias: Competition With Texas Red Labeled MLL-derived Mutant Peptide. For FP activity change, negative = inhibition: % of control where 0% means no effect. The settings on record: fluorescence polarization; series mostly up to 61.6 µM; FP activity change, negative = inhibition: at the top concentration. An excerpt: qHTS Assay for Inhibitors Targeting the Menin-MLL Interaction in MLL Related Leukemias NIH Chemical Genomics Center [NCGC] NIH Molecular Libraries Probe Centers Network [MLPCN] MLPCN Grant: MH084875-01A1 Assay Submitter (PI): Jolanta Grembecka, Tomasz Cierpicki, University of Virginia Translocations of the MLL (Mixed Lineage Leukemia) gene are frequently found in human leukemias affecting both children and adults. Fusion of MLL to one of more than 60 genes results in generation of oncogenic proteins upregulating Hox genes, which are vital to blood cell development. Patients harboring fusion of the MLL gene suffer from aggressive leukemias and respond poorly to available therapies. All of the oncogenic fusion proteins have a preserved N-terminal fragment of MLL that has been identified to interact with menin. It has been recently discovered that association with menin is critical to the leukemogenic activity of the MLL fusion oncoproteins. Selective targeting of the menin-MLL interaction could provide an attractive therapeutic approach to develop novel drugs for MLL-related leukemias. Small molecules blocking the menin-MLL interaction should reverse the oncogenic potential of MLL fusion proteins. We have developed and optimized a fluorescence polarization-based assay for the identification of Menin-MLL inhibitors. The assay was run employing two different MLL-derived peptides. The present assay uses a 12 amino acid peptide labeled with fluorescein at its N-terminus. This peptide consists of the menin high affinity binding motif from MLL and is potently bound by menin. Another peptide with a mutated sequence, labeled with Texas Red, was used in parallel as a less stringent screen for inhibitors.
The Menin protein, the MLL-wild type (w.t.) derived peptide (N-terminal 12 amino acids), the MLL-derived peptide labeled with Texas Red and the MLL-w.t. peptide labeled with Fluorescein were kindly supplied by laboratory of Dr. Jolanta Grembecka, University of Virginia. All protein and peptide solutions were stored in single use aliquots at -80C. The Eu3+ Cyrptate-conjugated mouse monoclonal antibody anti-6 Histidine (Eu3+-AB) and the Streptavidin-XL665 conjugate (XL665) were purchased from Cisbio International (Bedford, MA). All antibody and XL665 conjugate solution stocks were stored in single use aliquots at -20C. The Buffer components for all assays were purchased from Sigma-Aldrich (St. Louis, MO) and Invitrogen (Carlsbad, CA). FP Assay Reagents: 1. FP reaction buffer: 50 mM Tris-HCl pH 7.5, 50 mM NaCl, 1mM DTT. Before use, 0.05% BSA is added. 2. Menin protein, MLL-w.t. labeled with fluorescein, MLL-mutant peptide labeled with texas red. Stored in singe use aliquots at -80C. 3. MLL-w.t. unlabeled peptide as positive control: 10 uM final in FP buffer. FP Assay Procedure: 1. Prepare Menin at 200 nM, MLL-w.t.-fluorescein at 25 nM, and MLL-mutant-texas red at 50 nM mixture in FP buffer. 2. Prepare Menin at 200 nM, MLL-w.t.-fluorescein at 25 nM, MLL-mutant-texas red at 50 nM, and 10 uM MLL-w.t. unlabeled mixture in FP buffer. 3. Prepare MLL-w.t.-fluorescein at 25 nM and MLL-mutant-texas red at 50 nM mixture in FP buffer. 3. Dispense 4 ul per well of reagent in step 1 in columns 2, 4 - 48 in a black 1536 well plate, dispense 4 ul per well of reagents from steps 2 and 3 in columns 1 and 3 respectively. Incubate plate at ambient for 15 minutes. 4. Transfer 23 nl per well of compound to plate and incubate at ambient for 1 hr. 5. Read fluorescence polarization for each label using the PerkinElmer Envision. Envision protocol for fluorescein: FITC FP Dual Enh Mirror, Excitation filter 480, Emission filter (1) P-pol 535, Emission filter (2) S-pol 535 Envision protocol for texas red: FP Dual Enh Mirror, Excitation filter 555, Emission filter (1) P-pol 632, Emission filter (2) S-pol 632
In general terms: qHTS replaces the single test concentration by a dilution series.
With `COc1ccc(NC(=O)c2cc(-c3cc(OC)c(OC)c(OC)c3)nc3ccccc23)c(OC)c1`, the “FP activity change, negative = inhibition” value is 13.1% (inactive).

As to `COCCNC(=O)COc1ccc(N(C)S(=O)(=O)c2ccc3ccccc3c2)cc1`, the “FP activity change, negative = inhibition” value was 0.697% (inactive). On the same count and under the same terms, then `COc1cccc(CCNC(=O)c2cccc(NC(=O)C3=C(C)OCCS3)c2)c1`, with -0.071% (inactive); and `CCOC(=O)[C@H]1[C@H]2COc3cc(OC)ccc3[C@@H]2N2C(=O)N(c3ccc(Br)cc3)C(=O)[C@@]12C`, with 2.14% (inactive); and `CCOC(=O)c1cccc(NC(=O)C2CCN(c3ncnc4c3nc3n4CCCCC3)CC2)c1`, with -10.2% (inactive). Still for that read-out and setting: then `Cc1c(C)c2ccc(OCC(=O)N3CCN(c4cccc(Cl)c4)CC3)cc2oc1=O`, with 7.56% (inactive); and `COc1ccc(NC(=O)CSc2nc3ccccc3c(=O)n2C)cc1`, with -16.9% (inactive). On the same count and under the same terms, then `O=C(NCCCO)c1cc2c([nH]c3ccccc32)c(-c2ccc(F)cc2)n1`, with 8.97% (inactive); and `CNC(=O)[C@]1(C(F)(F)F)C[C@H](CCc2ccccc2)CCCO1`, with 3.94% (inactive). `Cc1nc2ccc(C(=O)N(C)CC3CCCN(CCc4ccc(Cl)cc4)C3)cc2[nH]1` (stereo not given): the “FP activity change, negative = inhibition” value was 0.888% (inactive). Still for that read-out and setting: in the case of `CCc1ccc(CN(C)C(=O)C2CCC(=O)N(Cc3cccc(OC)c3)C2)nc1` (stereo not given) it was -5.46% (inactive); in that of `CC1CCCN(CC(=O)Nc2cc(Cl)ccc2Oc2ccccc2)C1` (stereo not given), -19.8% (inactive). On the same count and under the same terms, then `COc1ccccc1N1CCN(S(=O)(=O)CCNC(=O)c2ccc(OC(C)C)cc2)CC1`, with -12.6% (inactive). Still for that read-out and setting: then `COCCNc1ccc(-c2n[nH]c(=O)c3ccccc23)cc1[N+](=O)[O-]`, with 12.6% (inactive).

In the case of `CNc1nc2c(C)cccn2c(=O)c1C=Nc1ccc(OC)cc1`, the “FP activity change, negative = inhibition” value was -16.5% (inactive). With `Cc1cccn2c(=O)c(/C=C3\SC(=S)N(CC(C)C)C3=O)c(NCCCOC(C)C)nc12`, the Potency was 28.2 µM (active).

For the molecule `CC(C)CN(Cc1c(O)ccc2c(=O)c(-c3ccccc3)coc12)CC(C)C`, the “FP activity change, negative = inhibition” value was 16.6% (inactive). Still for that read-out and setting: in the case of `O=C1CCN(Cc2ccccc2)CCN1[C@H](CSc1ccccc1)c1ccccc1` it was -15.5% (inactive); in that of `COCCNc1ncnc2ccc(-c3ccccc3CN(C)C)cc12`, -18.4% (inactive). Take `Cc1ccc(C(=O)NNC(=O)c2cc3cc4ccccc4nc3s2)cc1`: the Potency is 17.8 µM (active). For `COc1ccc(N2CCN(C(=O)[C@@H](NC(=O)c3cc(OC)cc(OC)c3)C(C)C)CC2)cc1`, the “FP activity change, negative = inhibition” value was -22.7% (inactive).

In the case of `CCC(C(=O)OC)n1cnc2scc(-c3ccc(C)cc3)c2c1=O` (stereo not given), the “FP activity change, negative = inhibition” value is -3.92% (inactive). With `CC(C)c1ccc(NC(=O)C2CCCN(S(=O)(=O)c3cccnc3)C2)cc1` (stereo not given), the “FP activity change, negative = inhibition” value is -12.3% (inactive). With `Cc1ccc(C(=O)Oc2coc(CSc3nnc(NC(=O)c4cccs4)s3)cc2=O)cc1C`, the “FP activity change, negative = inhibition” value was -14.4% (inactive). The same measure, in the same setting: in the case of `CC(=O)N1c2ccc(S(=O)(=O)N3CCCC(C(=O)Nc4ccc(C)cc4C)C3)cc2CC1C` (stereo not given) it was -5.14% (inactive); in that of `CCOC(=O)c1csc(CCNC(=O)c2oc3c(Cl)cc(C)cc3c2C)n1`, -13.1% (inactive).

Turning to `Cc1ccc(N(Cc2cc3ccccc3[nH]c2=O)C(=O)c2cccs2)cc1`, the “FP activity change, negative = inhibition” value was 0.868% (inactive).

Consider `COc1ccc(-c2noc(CCCC(=O)NC3CCCC3)n2)cc1OC`, for which the “FP activity change, negative = inhibition” value is -7.12% (inactive). Turning to `CC1CCN(C2=NC(=O)/C(=C/c3ccc(O)cc3)S2)CC1`, the “FP activity change, negative = inhibition” value was -0.925% (inactive). The same measure, in the same setting: in the case of `CC(=O)N1c2ccc(S(=O)(=O)N3CCC(C(=O)NC4CCCC(C)C4C)CC3)cc2CC1C` (stereo not given) it was -6.75% (inactive). The same measure, in the same setting: then `Cc1cccc(NC(=S)NCCc2ccc(Cl)cc2)c1C`, with 4.12% (inactive); and `CCn1c(Cc2ccc(OC)cc2)nnc1SCC(=O)Nc1ccc(N2CCOCC2)cc1`, with 3.37% (inactive). Still for that read-out and setting: in the case of `CCc1ccc(S(=O)(=O)N/N=C\c2ccc([N+](=O)[O-])o2)cc1` it was 35.3% (inactive); in that of `COc1cc(OC)c2c(C)cc(=O)oc2c1C(CCN1CCCCC1)c1ccc(N(C)C)cc1` (stereo not given), -13.6% (inactive); in that of `COC(=O)C(CC(C)C)NS(=O)(=O)c1cc(Br)ccc1Br` (stereo not given), -7.91% (inactive). As for `Cc1ccc(N2CCN(C(=O)c3cccs3)CC2)c(C)c1`, the “FP activity change, negative = inhibition” value was -9.4% (inactive).

Consider `COc1ccc(NC(=O)c2sc3nc(C)nc(N4CCN(c5ccccn5)CC4)c3c2C)c(OC)c1`, for which the “FP activity change, negative = inhibition” value is -4.1% (inactive).

For `CCc1cccc(C)c1N1C(=O)CN(Cc2ccccc2)C1=S`, the “FP activity change, negative = inhibition” value is 32.1% (inactive). Same read-out and setting: then `NC(=O)c1ccc(Nc2ccc3c(c2)CCC3)c([N+](=O)[O-])c1`, with -23.3% (inactive); and `CC1CCCCC1NC(=O)CCS(=O)(=O)c1ccc2c(c1)NC(=O)CO2` (stereo not given), with -10.4% (inactive); and `COc1ccc(CNc2ncnc3ccc(-c4cccnc4)cc23)c(OC)c1`, with -6.79% (inactive). On the same count and under the same terms, then `Cc1c(CN2CC[C@@H](N3CCN(c4ccccn4)CC3)[C@H](O)C2)[nH]c2ccc(F)cc12`, with -9.78% (inactive); and `CCOc1cccc(C(=O)Nc2nnc(-c3cccs3)s2)c1`, with -22.3% (inactive). For `CC(CC(=O)N1CCN(c2ccccc2)CC1)S(=O)(=O)c1ccc2c(c1)NC(=O)CS2` (stereo not given), the “FP activity change, negative = inhibition” value was 2.06% (inactive). For the molecule `COc1ccc(NC(=O)c2cccc3c2C(=O)N(CC2CCCO2)C3)cc1OC` (stereo not given), the “FP activity change, negative = inhibition” value is 20.2% (inactive).

With `CCOc1ccccc1NC(=S)N1CCN(c2cccc(C)c2C)CC1`, the “FP activity change, negative = inhibition” value is -1.61% (inactive). Turning to `O=c1[nH]n(-c2ccc([N+](=O)[O-])cc2)c(=O)c2ccccc12`, the Potency was 31.6 µM (active). Regarding `Cc1ccc(N(Cc2cc(=O)[nH]c3ccccc23)C(=O)CCl)cc1`, the Potency was 10 µM (active).

Turning to `c1ccc(Cc2ccc(OCCn3ccnc3)cc2)cc1`, the “FP activity change, negative = inhibition” value was -10.6% (inactive). On the same count and under the same terms, in the case of `O=C(COC(=O)c1cccs1)Nc1ccccc1Cl` it was 0.3% (inactive).
